This is an account of results in PubChem BioAssay (EPA / NIEHS).

Results filed as inconclusive are left out. The source made the active and inactive calls. How the source made its calls, unless noted: active means hit-call score of the fitted dose curve at least 0.9, where 1 is the maximum; inactive means score below 0.9.

A word on the AC50: it is the concentration at which the activity in the assay is half-maximal.

Assay [1] is described as follows: CCTE_Simmons_CellTiterGLO_HEK293T: Viability Assessment in CCTE's Assays for Thyroperoxidase (TPO) Inhibition, Simmons Lab (AID 2283665; active means hit-call score of the fitted dose curve at least 0.9, where 1 is the maximum;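 further: cells exposed to compound for 24 h before readout; actives reduce ATP signal below DMSO vehicle meaning cytotoxicity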). Summed up:
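HEK293T, 10 000 cells/well, DMEM + 1% FBS; 8-pt titration 5 nM–87.5 uM [final], 0.5% DMSO; 24 hr, 37C, 5% CO2; CellTiter-Glo luminescence; n=3 biological replicates.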
(In ATP-based viability assays light output follows the ATP content of the culture.)

The nature of assay [2]: CCTE_Shafer_MEA_dev_AB: CCTE's Alamar Blue Assay for Cytotoxicity in the Neural Network Formation Assay, Shafer Lab (AID 2284083; active means hit-call score of the fitted dose curve at least 0.9, where 1 is the maximum;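 further: resazurin reduction fluorescence as viability of cultured neurons; twelve days of exposure from plating with re-dosing on DIV 5 and 9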). Put shortly: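 Fluorescent resazurin reduction serves as the viability read-out, with DMSO as negative control and baseline. Cells were primary rat cortical neurons grown on MEA plates and dosed from day 0 to day 12, treatment renewed on DIV 5 and 9.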
(The colour change of resazurin is a common sign of viable cells or microbes.)

Assay [3] in a line: UKN2_HCS_IMR90_neural_migration: University of Konstanz (UKN) Leist Lab Neural Crest Cell Migration Assay in human induced IMR90 Pluripotent Stem Cells (UKN2) (AID 2284204). The following applies: actives raise or lower the signal. Put shortly: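 iPSC-derived IMR90 neural crest cells on PLO/laminin/fibronectin were seeded around silicone stoppers; after stopper removal, migration in N2-S medium with EGF and FGF ran 24 h before 24 h chemical exposure. Calcein-AM/Hoechst high-content imaging; bidirectional fit versus DMSO.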

Assay [4] is described as follows: CCTE_Mundy_HCI_Cortical_Synap_Neur_Matur_SynapseCount: CCTE's Synaptogenesis and Neurite Maturation Assay in rat cortical cells for Synapse Count, Mundy Lab (AID 2284218). Put shortly: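 Primary rat cortical culture; AraC DIV 5 to arrest glia; compound + media change DIV 7; terminated DIV 12. PFA/Hoechst fix, anti-MAP2 + anti-synaptophysin immunostain; HCI synapse count/neuron; DMSO = baseline.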

A short description of assay [5]: CCTE_Mundy_HCI_Cortical_Synap_Neur_Matur_CellBodySpotCount: CCTE's Synaptogenesis and Neurite Maturation Assay in rat cortical cells for Cell Body Spot Count, Mundy Lab (AID 2284223). Put shortly:
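Primary rat cortical cultures, AraC added at DIV 5; dosed DIV 7 through DIV 12 […]. Fixed, stained for MAP2 and synaptophysin with Hoechst; cell body-associated synaptophysin puncta per neuron counted by high-content imaging, loss vs DMSO.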

Assay [6] can be described thus: CCTE_Mundy_HCI_hNP1_Pro_ResponderAvgInten: CCTE's Proliferation Assay in human neuroprogenitor cells, Mundy Lab (AID 2284224; active means hit-call score of the fitted dose curve at least 0.9, where 1 is the maximum;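 further: human neural progenitor cells hNP1 derived from WA09 embryonic stem cells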). Summed up:
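Human neuroprogenitors (hNP1, WA09 lineage) receive test chemical after 40 to 44 hours of attachment. A four-hour BrdU pulse begins twenty hours later, followed by fixation and high content imaging; signal is referenced to DMSO controls.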

Assay [7] is described as follows: CCTE_Mundy_HCI_Cortical_NOG_NeuronCount: CCTE's Neurite Outgrowth Assay in rat cortical cells for Neuron Count, Mundy Lab (AID 2284236; active means hit-call score of the fitted dose curve at least 0.9, where 1 is the maximum;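 further: neurons counted by imaging betaIII-tubulin and Hoechst stained cortical cells; cells exposed to compound for about 48 hours before fixation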). Summed up: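 Read-out: neuron number by high-content imaging of betaIII-tubulin (Alexa Fluor-488) and Hoechst-labelled rat primary cortical cells.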
A short description of assay [8]: CCTE_Mundy_HCI_hNP1_Casp3_7: CCTE's Caspase-Glo 3/7 Assay in human neuroprogenitor cells for Apoptosis, Mundy Lab (AID 2284240). Summed up: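 Neuroepithelial-lineage stem cells from WA09 embryonic cells were treated with chemicals after 40–44 h of culture. Twenty-four hours later, caspase-3/7 activation was detected luminescently after a 30 min room-temperature reagent step, with DMSO as baseline.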

Assay [9] in a line: IUF_NPC2c_oligodendrocyte_migration_120hr: Leibniz Research Institute for Environmental Medicine (IUF) 120-hour Neural Progenitor Cell Migration Assay for Oligodendrocyte Migration (NPC2c) (AID 2284297).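 Further: O4-positive oligodendrocyte migration distance divided by radial glia migration distance.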 Put shortly:
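Human fetal neural progenitor spheres (0.3 mm) are plated on poly-D-lysine/laminin in N2 differentiation medium and exposed for 120 h, with half-medium renewal at day 3. Oligodendrocyte (O4+) migration distance comes from ICC imaging, normalised to radial glia migration.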

Assay [10] is described as follows: IUF_NPC2a_radial_glia_migration_120hr: Leibniz Research Institute for Environmental Medicine (IUF) 120-hour Neural Progenitor Cell Migration Assay for Radial Glia Migration (NPC2a) (AID 2284298). Put shortly: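 Human fetal-cortex neural progenitor spheres (0.3 mm) plated on poly-D-lysine/laminin in N2 differentiation medium, exposed 120 h at 37C with half-medium renewal at day 3. Radial glia migration distance (um) measured from Hoechst-stained nuclei images; DMSO baseline.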

A short description of assay [11]: IUF_NPC2a_radial_glia_migration_72hr: Leibniz Research Institute for Environmental Medicine (IUF) 72-hour Neural Progenitor Cell Migration Assay for Radial Glia Migration (NPC2a) (AID 2284299). Put shortly: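 Primary hNPC spheres, fetal brain GW 16-19, on PDL/laminin; DMEM/F12 3:1 + 1% N2. Compound dosed day 0, 7 conc. + SC, half-medium refresh day 3. 72 h brightfield, migration distance core-to-front (um), 4 directions averaged.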

The nature of assay [12]: IUF_NPC2b_neuronal_migration_120hr: Leibniz Research Institute for Environmental Medicine (IUF) 120-hour Neural Progenitor Cell Migration Assay for Neuron Migration (NPC2b) (AID 2284300). Summed up:
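0.3 mm hNPC spheres on poly-D-lysine/laminin in N2 differentiation medium exposed 120 h, half-medium refresh day 3; 7 concentrations, DMSO max 0.1%. Neuron (TUBB3) distance from sphere core by ICC imaging, normalised to radial glia migration.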

Assay [13] in a line: IUF_NPC3_neuronal_differentiation_120hr: Leibniz Research Institute for Environmental Medicine (IUF) 120-hour Neuronal Differentiation Assay (NPC3) (AID 2284301). Summed up: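 Primary human fetal neural progenitor spheres (GW 16-19, 0.3 mm) plated on poly-D-lysine/laminin in N2 medium, exposed from day 0 for 120 h with half-medium refresh at day 3. TUBB3+ cells as percent of Hoechst nuclei in migration area; DMSO baseline.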

A short description of assay [14]: IUF_NPC4_neurite_length_120hr: Leibniz Research Institute for Environmental Medicine (IUF) 120-hour Neuronal Morphology Assay for Neurite Length (NPC4) (AID 2284302). Summed up: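 Human fetal cortex (GW 16-19) neural progenitor spheres, 0.3 mm, were plated on poly-D-lysine/laminin in N2 differentiation medium and exposed from day 0 for 120 h, half-feeding at day 3. Mean TUBB3+ neurite length (µm) came from skeletonized images, relative to DMSO.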

Assay [15] is described as follows: IUF_NPC5_oligodendrocyte_differentiation_120hr: Leibniz Research Institute for Environmental Medicine (IUF) 120-hour Oligodendrocyte Differentiation Assay (NPC5) (AID 2284304; active means hit-call score of the fitted dose curve at least 0.9, where 1 is the maximum;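 further: primary human fetal neural progenitor spheres plated to migrate and differentiate; share of O4-positive cells among Hoechst nuclei found by CNN image analysis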). Put shortly: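 Human fetal neural progenitor spheres (0.3 mm) plated on poly-D-lysine/laminin in N2 differentiation medium and exposed for 120 h at 7 concentrations, with half-medium renewal at day 3. O4-positive cells identified by CNN, expressed as percent of Hoechst nuclei.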

Assay [16] can be described thus: IUF_NPC2-5_cytotoxicity_72hr: Cytotoxicity Assessment at 72 hours in the Leibniz Research Institute for Environmental Medicine (IUF) Neural Progenitor Cell Migration and Differentiation Assay for Cytotoxicity (NPC2-5) (AID 2284306; active means hit-call score of the fitted dose curve at least 0.9, where 1 is the maximum;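 further: LDH release into supernatant measured by resorufin fluorescence marking membrane damage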). Summed up:
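Human fetal (GW 16-19) neural progenitor spheres, 0.3 mm, plated on poly-D-lysine/laminin in N2 differentiation medium and exposed from day 0 to 7 concentrations plus solvent control (DMSO ≤0.1%). LDH-dependent resazurin-to-resorufin fluorescence in supernatant at 72 h.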

Assay [17] in a line: IUF_NPC2-5_cytotoxicity_120hr: Cytotoxicity Assessment at 120 hours in the Leibniz Research Institute for Environmental Medicine (IUF) Neural Progenitor Cell Migration and Differentiation Assay (NPC2-5) (AID 2284307; active means hit-call score of the fitted dose curve at least 0.9, where 1 is the maximum;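 on AC50: LDH released into supernatant as membrane damage marker via resorufin fluorescence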). Put shortly: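 Human fetal (GW 16-19) neural progenitor spheres (0.3 mm) plated on poly-D-lysine/laminin in N2 differentiation medium, exposed 120 h with half-medium renewal at day 3; 7 concentrations plus solvent control, DMSO ≤0.1%. LDH release in supernatant read by resorufin fluorescence.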

Assay [18] can be described thus: IUF_NPC2-5_cell_number_120hr: Cell Number Assessment at 120 hours in the Leibniz Research Institute for Environmental Medicine (IUF) Neural Progenitor Cell Migration and Differentiation Assay (NPC2-5) (AID 2284308).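 Further: count of Hoechst-stained nuclei in migration zone around plated human neural progenitor spheres.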 Put shortly:
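Human fetal neural progenitor spheres (0.3 mm) plated on poly-D-lysine/laminin in N2 differentiation medium, exposed five days across 7 concentrations with half-medium refresh at day 3. Hoechst-positive nuclei counted in migration area at 120 h, relative to DMSO.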

Assay [19] is described as follows: IUF_NPC2-5_viability_120hr: Viability Assessment at 120 hours in the Leibniz Research Institute for Environmental Medicine (IUF) Neural Progenitor Cell Migration and Differentiation Assay (NPC2-5) (AID 2284312). Put shortly: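 Human fetal (GW 16-19) neural progenitor spheres of 0.3 mm were plated on poly-D-lysine/laminin in N2 differentiation medium and exposed from day 0 for 120 h, with half-medium refresh at day 3. Viability was read as alamar blue resazurin-to-resorufin fluorescence against DMSO.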

Assay [20] can be described thus: IUF_NPC1_cytotoxicity_72hr: Cytotoxicity Assessment at 72 hours in the Leibniz Research Institute for Environmental Medicine (IUF) Neural Progenitor Cell Proliferation Assay (NPC1) (AID 2284332; active means hit-call score of the fitted dose curve at least 0.9, where 1 is the maximum;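 further: rising LDH signal means more cytotoxicity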). Summed up:
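Spheres of primary human neural progenitors are plated one per well on day 0 in growth-factor medium and dosed at once. After three days at 37C, supernatant LDH is measured fluorimetrically via resazurin reduction.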

Turning to `CCN(CC)CCNC(=O)c1c(C)[nH]c(/C=C2\C(=O)Nc3ccc(F)cc32)c1C`, in assay [1], the AC50 is 12.8 µM (active).

On to `Cc1c(O)cccc1C(=O)N[C@@H](CSc1ccccc1)[C@H](O)CN1C[C@H]2CCCC[C@H]2C[C@H]1C(=O)NC(C)(C)C`, for which the AC50 was 10.1 µM (active) in assay [2]; 3.11 µM (active) in assay [4]; 6.41 µM (active) in [5]; 13.8 µM (active) in assay [6]; 25 µM (active) in assay [7]; 18.7 µM (active) in assay [8]. In addition, the AC50 is 12.7 µM (active) in assay [9]; 8.08 µM (active) in [10]; 13.4 µM (active) in [11]; 19.9 µM (active) in [12]; 7.87 µM (active) in [13]; 7.21 µM (active) in assay [14]. Moreover, the AC50 in [15] is 0.596 µM (active); in [16], 14.5 µM (active); in assay [17] it was 9.82 µM (active); in assay [18], 8.12 µM (active); in assay [19], 7.38 µM (active). Further, the molecule was classed as inactive in [3] and in assay [20].

Turning to `CC1(C)S[C@@H]2[C@H](NC(=O)[C@H](N)c3ccc(O)cc3)C(=O)N2[C@H]1C(=O)O`, the molecule was classed as inactive in assay [4], in assay [5], in assay [6], in [7], in assay [8] and in [9]. In addition, the molecule was called inactive in [10], in [11], in [12], in assay [13], in [14] and in assay [15]. Further, the call in [16], in assay [17], in assay [18], in [19] and in assay [20] was inactive.
